From PubChem BioAssay AID624156 (Broad Institute, 2012)
Out of some 46,000 compounds screened, about 900 (2%) were called active. Not shown: some 1% with an inconclusive outcome. What follows is part of a selection rich in actives, with near analogues and random picks from the rest. Unmarked numbers belong to inactive results. Cut-off read from the data, not from the text of the source: active = ROS induction above about 79% (passing the limit was not always enough); inconclusive = no clear call, values can overlap the other calls.

experiment: ROS inducers in U2OS cancer cells, primary screen, cell-based, H2DCF-DA fluorescence (AID 624156); conditions: at 10 µM, hits give high values;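 note: 0% = DMSO vehicle median and 100% = reference compound median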

| Structure (SMILES) | ROS induction (% of piperlongumine) |
| --- | --- |
| C[C@@H]1CCCCO[C@@H](CN(C)Cc2ccncc2)[C@@H](C)CN([C@H](C)CO)C(=O)c2cc(NS(=O)(=O)c3cccs3)ccc2O1 | 104% (active) |
| CCCC(O)C#Cc1cnc2c(c1)C(=O)N([C@H](C)CO)C[C@H](C)[C@H](CN(C)Cc1ccc(F)cc1)O2 (stereo not given in full) | 94.3% (active) |
| C[C@@H]1CN([C@@H](C)CO)C(=O)Cc2cc(NC(=O)Cn3cnnn3)ccc2O[C@@H]1CN(C)S(=O)(=O)c1cn(C)cn1 | 4.76% |
| Cn1nnc(NC(=O)COc2ccc(Cl)cc2Cl)n1 | -1.96% |
| COc1ccc(C2C(C(=O)N(C)c3ccc(C(C)C)cc3)CC(=O)N2c2ccc(OC)cc2)cc1 (stereo not given) | 16.7% |
| CN(C)c1ccc(/C=C(\C#N)S(=O)(=O)c2ccccc2)cc1C#N | -4.92% |
| Cc1ccc(-n2c(SCC(=O)Nc3cccc(C)c3C)nc3ccccc3c2=O)cc1 | -0.837% |
| C[C@H]1CN([C@@H](C)CO)C(=O)Cc2cc(NS(=O)(=O)c3cn(C)cn3)ccc2O[C@H]1CN(C)C(=O)Nc1ccc(F)cc1 | 29.3% |
| Cc1cccc(NC(=O)c2nnn(-c3cccc(C(F)(F)F)c3)c2N)c1 | -17.1% |
| COc1ccc(NC(=O)N(C)C[C@@H]2Oc3ncc(-c4cccc(OC)c4)cc3C(=O)N([C@H](C)CO)C[C@@H]2C)cc1 | 69.6% |
| COC(=O)[C@@]1(CCS(=O)(=O)c2ccccc2)N=C(c2ccc(OCCCO)cc2)O[C@H]1c1ccccc1N=[N+]=[N-] | 33.1% |
| Cc1ccc(Nc2nc(C)cc(C)c2C(N)=O)cc1 | 19.7% |
| C[C@H](CO)N1C[C@H](C)[C@@H](CN(C)Cc2ccc(C(=O)Nc3ccccc3N)cc2)Oc2c(NC(=O)C3CC3)cccc2C1=O | 101% (active) |
| C[C@H](CO)N1C[C@H](C)[C@H](CN(C)C(=O)Nc2ccc3c(c2)OCO3)Oc2ncc(Br)cc2C1=O | 2.65% |
| C[C@@H]1CN([C@H](C)CO)C(=O)c2cc(NC(=O)Nc3ccc(C(F)(F)F)cc3)ccc2O[C@H]1CN(C)C(=O)Nc1ccccc1 | 23.2% |
| Cc1c(S(=O)(=O)Nc2ccc(Cl)cc2)sc2ccc(Cl)cc12 | -12.9% |
| C[C@H](CO)N1C[C@H](C)[C@H](CN(C)C(=O)Nc2ccc(C(F)(F)F)cc2)Oc2ccc(NC(=O)Nc3ccccc3)cc2C1=O | 84% (active) |
| CC(C)(C)NC(=S)N1CCn2cccc2C1c1ccccc1F (stereo not given) | 2.09% |
| O=C(Nc1ccc(-n2nncc2-c2ccccc2)cc1)c1ccc(S(=O)(=O)N2CCCCC2)cc1 | 51.9% |
| O=C(Nc1nccs1)C1CCCN(C(=O)c2cnn(-c3ccccc3)c2-n2cccc2)C1 (stereo not given) | 4.87% |
| COC(=O)c1sccc1NC(=O)Cc1noc2ccc(C)cc12 | -3.41% |
| C=CCn1c(SCc2nnc(SCC(=O)c3ccc(Cl)cc3)o2)nnc1-c1ccccc1 | -1.34% |
| CCc1ccc(OCC(N)=O)cc1 | 18.8% |
| O=C(Nc1cccc(-c2nc3ccccc3o2)c1)c1ccc(Br)cc1 | 4.05% |
| O=C(c1cncc(NS(=O)(=O)c2ccc(Cl)cc2)c1)N1CCN(Cc2ccccc2)CC1 | 41.7% |
| C[C@@H]1CN([C@@H](C)CO)C(=O)c2cc(NC(=O)CCCN(C)C)ccc2O[C@H]1CN(C)Cc1ccccc1 | -15.8% |
| C[C@H]1CN([C@@H](C)CO)C(=O)Cc2cc(NC(=O)Cc3ccccc3)ccc2O[C@@H]1CN(C)Cc1ccc(Cl)c(Cl)c1 | 88.2% (active) |

| Structure (SMILES) | ROS induction (% of piperlongumine) |
| --- | --- |
| [N-]=[N+]=Nc1ccccc1C[C@@]1(C(=O)NCc2ccccc2)N=C(c2ccc(OCCCO)cc2)O[C@@H]1c1ccccc1 | 30.8% |
| O=C(CSc1nc(-c2cccs2)cc(C(F)(F)F)n1)OCCCc1ccccc1 | 1.26% |
| COc1cccc(CNS(=O)(=O)c2ccc3[nH]c(=O)ccc3c2)c1 | -8.9% |
| CCC(=O)Nc1ccccc1C(=O)Nc1ccccc1 | 10.3% |
| C[C@H](CO)N1C[C@H](C)[C@H](CN(C)Cc2ccccc2)Oc2ncc(-c3ccccc3)cc2C1=O | 3.81% |
| COC(=O)C1=C(N)Oc2cc(C)oc(=O)c2C1c1cccnc1 (stereo not given) | 69.7% |
| COCCCNC(=O)[C@@]1(Cc2ccccc2)COC(c2ccc(OCCCO)cc2)=N1 | 11.7% |
| O=C(CCCCCCC(=O)Nc1ccccc1O)N/N=C/c1ccc(C(F)(F)F)cc1 | 7.34% |
| C[C@@H]1CCCCO[C@@H](CN(C)S(=O)(=O)c2cccs2)[C@@H](C)CN([C@H](C)CO)C(=O)c2cc(NC(=O)Nc3ccc4c(c3)OCO4)ccc2O1 | 91.3% (active) |
| Cc1ccc2nc(Nc3ccccc3)cc(C)c2c1 | 178% (active) |
| Cc1noc(C)c1NC(=O)N(C)C[C@H]1Oc2ccc(NC(=O)Nc3ccc(C(F)(F)F)cc3)cc2CC(=O)N([C@@H](C)CO)C[C@@H]1C | 87.8% (active) |
| Cc1noc(C)c1NC(=O)N(C)C[C@H]1Oc2ccc(NC(=O)C3CCCCC3)cc2CC(=O)N([C@@H](C)CO)C[C@H]1C | -5.41% |
| C[C@@H]1CN([C@H](C)CO)C(=O)Cc2cc(NS(=O)(=O)c3cccs3)ccc2O[C@@H]1CN(C)Cc1ccc(C(=O)O)cc1 | 11.6% |
| CCn1c2ccccc2c2nnc(SCC(=O)O)nc21 | -16.9% |
| Cc1cccc(N2CCN(C(=O)CCn3c(=S)[nH]c4cc5c(cc4c3=O)OCO5)CC2)c1C | 8.61% |
| COC(=O)c1ccccc1NC(=O)CSc1n[nH]c(-c2ccncc2)n1 | -0.326% |
| NS(=O)(=O)c1ccc(CCNC2=CC(=O)OC23CCCCC3)cc1 | -9.03% |
| Cc1noc(C)c1NC(=O)Nc1ccc2c(c1)CC(=O)N([C@H](C)CO)C[C@@H](C)[C@@H](CN(C)Cc1ccc(C(F)(F)F)cc1)O2 | 6.6% |
| C[C@@H]1CN([C@@H](C)CO)C(=O)Cc2cc(NC(=O)Cc3ccccc3)ccc2O[C@@H]1CN(C)Cc1ccc(Oc2ccccc2)cc1 | 115% (active) |
| O=C(NC1CCCCCCC1)c1cccs1 | -3.89% |
| CCOC(=O)CCSc1nnc2c3ccccc3n(C)c2n1 | 39.9% |
| CCCn1c2ccccc2c2nnc(SCC(=O)Nc3cccc4ccccc34)nc21 | 91.7% (active) |
| COCCOC(=O)N1C(=O)[C@@]2(c3cc(C#CCNC(N)=O)ccc31)[C@H](C(=O)N1CCN(c3ncccn3)CC1)[C@H]1C(=O)O[C@H](c3ccccc3)[C@H](c3ccccc3)N1[C@@H]2c1ccccc1OCCO | 19.5% |
| Cc1ccc(S(=O)(=O)N(CC(=O)Nc2ccc3c(c2)OCCO3)C2CCCCC2)cc1 | 7.86% |
| CNC(=O)CN1C(=O)c2ccccc2S1(=O)=O | 3.08% |
| O=C(CCCn1c(=O)c2cccn2c2ccccc21)N1CCCCC1 | -0.17% |
| Cc1ccc(Nc2cc(C(=O)NCC3CCCO3)c3ccccc3n2)cc1C (stereo not given) | 1.21% |

| Structure (SMILES) | ROS induction (% of piperlongumine) |
| --- | --- |
| C[C@@H]1CCCCO[C@@H](CN(C)S(=O)(=O)c2cccs2)[C@@H](C)CN([C@H](C)CO)C(=O)c2cc(NC(=O)Nc3ccc(F)cc3)ccc2O1 | 55.6% |
| Cc1cc(Sc2nnc(C)s2)c2ccccc2n1 | 255% (active) |
| CCOc1ccc2c(=O)c(Oc3ccccc3Br)coc2c1 | 0.931% |
| CC1=C(C(=O)OC(C)C)C(c2cn(-c3ccccc3)nc2-c2ccc(OC(C)C)cc2)NC(=O)N1 (stereo not given) | -3.28% |
| O=C(N1CCCc2ccccc21)N1c2ccccc2Sc2ccccc21 | -12.4% |
| CC1CCCC(C)N1C(=O)c1cc2c(s1)-c1ccccc1OC2 (stereo not given) | -1.02% |
| Cc1noc(C)c1NC(=O)NCc1ccc2c(c1)OCO2 | -1.2% |
| COC(=O)C(CC#Cc1ccc2c(c1)[C@]1(C(=O)N2)[C@H](c2ccccc2OCCO)N2[C@H](c3ccccc3)[C@H](c3ccccc3)OC(=O)[C@H]2[C@@H]1C(N)=O)C(=O)OC | 447% (active) |
| Cn1c(COc2ccc(C(C)(C)c3ccccc3)cc2)n[nH]c1=S | -8.56% |
| O=C(N1CCCCC1)[C@@]1(CCS(=O)(=O)c2ccccc2)N=C(c2ccc(OCCCO)cc2)O[C@H]1c1ccccc1 | 97.7% (active) |
| CCCN(c1ccccc1OC)S(=O)(=O)c1cc(Br)cnc1N | 1.12% |
| O=C(Nc1ccccc1)Nc1ccccc1C(=O)N1CCOCC1 | -0.785% |
| O=C(CSc1n[nH]c(-c2ccncc2)n1)Nc1ccccc1F | -7% |
| C[C@@H]1CN([C@H](C)CO)C(=O)Cc2cc(NC(=O)Nc3ccccc3)ccc2O[C@@H]1CN(C)Cc1ccc(C(F)(F)F)cc1 | 23.2% |
| CCNC(=S)N1CCN(CCN=CC2=C(O)CC(c3ccccc3)CC2=O)CC1 (stereo not given) | -5.61% |
| CCOC(=O)c1c(C)n(C)c2ccccc12 | -3.38% |
| C[C@@H]1CN([C@H](C)CO)C(=O)Cc2cc(NC(=O)Cn3cnnn3)ccc2O[C@@H]1CN(C)S(=O)(=O)c1ccc(F)cc1 | 3.99% |
| CCOC(=O)C1CCN(C(=O)CN2C(=O)c3ccccc3C2=O)CC1 | -6.98% |
| FC(F)(F)c1cccc(NC(=S)Nc2cc(-c3cccs3)[nH]n2)c1 | -6.71% |
| COc1ccc(NC(=S)NCC(c2ccccc2)c2c[nH]c3ccccc23)cc1 (stereo not given) | 4.82% |
| Cc1ccccc1NC(=O)NC(=O)CC#N | -16.4% |
| C=CCn1c2ccccc2c2nnc(SCC(=O)N3c4ccccc4Sc4ccccc43)nc21 | 11.2% |
| CC(=NCc1ccc2c(c1)OCO2)C1=C(O)c2ccccc2C1=O | 3.64% |
| CC(=O)Nc1ccc(NC(=O)COc2ccccc2C(=O)Nc2cccc(Cl)c2Cl)cc1 | -10% |
| COc1ccc(CCNC(=O)c2cc3ccccc3c(=O)o2)cc1OC | 19.8% |
| CC(=O)Nc1ccc(Nc2c3c4c(cccc4[nH]c2=O)C(=O)c2ccccc2-3)cc1 | 105% (active) |
